This passage reports growth results from PubChem BioAssay (NCI).

Compounds without any hit were thinned out: in the full panel of roughly 83,000, 20% have a hit.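 Treatment: one concentration, 48 hours, 96-well format. Scoring: percent growth, with anything below 10 considered active.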 Active and inactive are the calls of the source.

This assay deals with UACC-62 melanoma. The assay can be described thus: NCI-60 one-dose screen, 48 h (100 = growth as untreated, 0 = no growth, -100 = all killed). To be noted: 10 µM unless noted. As to the method:
Growth inhibition of the UACC-62 human tumor cell line is measured as a screen for anti-cancer activity. Cells are grown in 96 well plates and exposed to the test compound for 48 hours. Compounds are tested at a single concentration, which is 10^-5 M for most compounds. The reported endpoint is percent growth (GI% or GIPRCNT), where numbers from 0 - 100% represent growth inhibition, and numbers from -100% - 0 represent cell death. For example, a value of 40 represents 60% growth inhibition. A value of 0 means no net growth occurred over the course of the experiment. A value of -40 indicates 40% of cells at the beginning of the experiment died by the end of the experiment. A value of -100 means all cells are dead at the end of the experiment.
NCI-60 Human Tumor Cell Lines Screen was performed using the standard one-dose NCI protocol, which is described in more detail at https://dtp.cancer.gov/discovery_development/nci-60/default.htm.
Compounds with GIPRCNT values below 10 were considered active. Activity score was based on GIPRCNT using the following formula: […]
Score is 0 for GIPRCNT values of 100 or above, 50 for GIPRCNT values of 0, and 100 for GIPRCNT values of -100.
As for `COc1ccc(/C(C)=C(\c2ccc(OCCN3CCOCC3)cc2)c2ccc(OC(=O)Cc3ccccc3)cc2)cc1`, the growth is 106% (inactive).

`CC[C@H](C)[C@H](NC(=O)N[C@@H](C)c1ccccc1)C(=O)N(C)[C@H](C[C@@H](OC(C)=O)c1nc(C(=O)N[C@@H](Cc2ccccc2)C[C@H](C)C(=O)OC)cs1)C(C)C`: the growth was 11.4% (inactive). Turning to `Cc1c(C)c([N+](=O)[O-])c(C)c(C)c1[N+](=O)[O-]`, the growth was 102% (inactive).

For the compound `C=C(C)[C@@]12OC3(/C=C/C=C/CCCCC)O[C@@H]1[C@@H]1[C@@H]4O[C@]4(CO)[C@@H](O)[C@]4(O)C(=O)C(C)=C[C@H]4[C@@]1(O3)[C@H](C)[C@H]2OC(=O)c1ccccc1`, the growth was 59.7% (inactive). The value for `O=C1Nc2ccccc2C2c3cccn3-c3ccccc3CN12` (stereo not given) was 35% (inactive); that for `C[C@]12CCc3sc(-c4ccccc4O)nc3C1=CC[C@@H]1[C@@H]2CC[C@]2(C)C(=O)CC[C@@H]12` was 94.3% (inactive).

Take `COc1ccc(C/C(C)=C(\c2ccc(OCCN3CCOCC3)cc2)c2ccc(OC(=O)Cc3ccccc3)cc2)cc1`: the growth was -87.7% (active). For the compound `NC(CCl)CCl`, the growth was 99.9% (inactive). To `CC(C)CCC1(CCCl)C(=O)NC(=O)NC1=O` belongs 97.6% (inactive); to `COC(=O)[C@@H](C)C[C@H](Cc1ccc(F)cc1)NC(=O)c1csc([C@@H](C[C@H](C(C)C)N(C)C(=O)[C@@H](NC(=O)[C@H]2CCCCN2C)C(C)C)OC(C)=O)n1`, 42.2% (inactive); to `CN1CCC(c2c[nH]c3ccccc23)C1` (stereo not given), 107% (inactive). The value for `C=CC[n+]1ccc(-c2cc[n+](CC=C)cc2)cc1` was 110% (inactive).

As for `CCOc1ccc(/C=C/[N+](=O)[O-])cc1`, the growth is 92.8% (inactive). Take `CCOC(=O)[C@@H](C)C[C@H](Cc1ccccc1)NC(=O)c1csc([C@@H](C[C@H](C(C)C)N(C)C(=O)[C@@H](NC(=O)[C@H]2C[C@H](O)CCN2C)C(C)C)OC(C)=O)n1`: the growth was 38.4% (inactive). On to `Cc1cc(-c2nc3cc(F)ccc3[se]2)cc(F)c1N`, for which the growth is 85.7% (inactive). To `C[C@]12CC[C@H]3[C@@H](CC[C@]4(O)C[C@@H](O[C@@H]5O[C@H](CO)[C@@H](O[C@@H]6OC[C@@H](O)[C@H](O)[C@H]6O)[C@H](O)[C@H]5O)CC[C@]34C=O)[C@@]1(O)CC[C@@H]2C1=CC(=O)OC1` belongs 1.05% (active). For `O=C1CC2(CC3(Cl)C(Cl)=C(Cl)C2(Cl)C3(Cl)Cl)C(=O)O1` (stereo not given), the growth was 112% (inactive). Consider `COc1cccc(C=NC(Cc2cnc[nH]2)C(=O)O)c1O` (stereo not given), for which the growth is 95.6% (inactive). As for `CC1(C)N=C(N)N=C(N)N1c1ccc(CCCCc2ccc(Cl)c(S(=O)(=O)F)c2)c(Cl)c1`, the growth was 16.2% (inactive).

Regarding `C=C1C[C@](OC)([C@H](O)C(=O)N[C@@H](OC)[C@@H]2C[C@@H](O)C(C)(C)[C@@H](C[C@@H](COC)OC)O2)O[C@H](C)[C@@H]1C`, the growth was -92.5% (active).

For `O=C1NC(=O)C(=Cc2cccn2CCCCCn2c3ccccc3c(=O)c3ccccc32)C(=O)N1`, the growth was 90.7% (inactive).

`[Cl][Hg][c]1cc[c]([Hg][Cl])o1`: the growth was 47.1% (inactive).

`COC(=O)[C@@H](C)C[C@H](Cc1ccccc1)NC(=O)c1nc([C@@H](C[C@H](C(C)C)N(C)C(=O)[C@@H](NC(=O)[C@H]2C[C@H](O)CCN2C)C(C)C)OC(C)=O)sc1C(C)C`: the growth was 31.3% (inactive). Consider `ClCCN(CCCl)c1nc(Cl)c(C2CC(c3ccccc3)=NN2c2cc(Cl)cc(Cl)c2)s1` (stereo not given), for which the growth is 92.9% (inactive). To `O=C(CCCCCCC(=O)Nc1ccc(N(CCCl)CCCl)cc1)NO` belongs 14.5% (inactive). `C[C@]12CCc3sc(-c4cccc(F)c4)nc3C1=CC[C@@H]1[C@@H]2CC[C@]2(C)C(=O)CC[C@@H]12`: the growth was 34.9% (inactive). Consider `COc1cc2c(cc1OCCCn1c(-c3ccccn3)nc3ccccc31)N=C[C@@H]1CCCN1C2=O`, for which the growth was -75.9% (active). As to `COC(=O)[C@@H](C)C[C@H](Cc1ccc2ccccc2c1)NC(=O)c1csc([C@@H](C[C@H](C(C)C)N(C)C(=O)[C@@H](NC(=O)[C@H]2CCCCN2C)C(C)C)OC(C)=O)n1`, the growth is 49.3% (inactive). In the case of `COc1cc([C@@H]2c3cc4c(cc3[C@H](OC(C)=O)[C@H]3COC(=O)[C@@H]23)OCO4)cc(OC)c1OC`, the growth is 18.5% (inactive).

Regarding `N#C[Se]CCN1C(=O)c2ccccc2C1=O`, the growth is 22.7% (inactive). On to `ClC1=C(Cl)C(Cl)(C2(Cl)C(Cl)=C(Cl)C(Cl)=C2Cl)C(Cl)=C1Cl`, for which the growth is -18.6% (active). Consider `CC(C)(N)Cc1ccccc1`, for which the growth is 107% (inactive). `COc1ccc(Nc2ccnc3cc(Cl)ccc23)cc1CN(CCCl)CCCl`: the growth was -87% (active). For `CC[C@H](C)[C@H](NC(=O)[C@H]1CCCCN1C)C(=O)N(C)[C@H](C[C@@H](OC(C)=O)c1nc(C(=O)N[C@@H](Cc2ccccc2)C[C@H](C)C(=O)OC)cs1)C(C)C`, the growth was 43.6% (inactive).

Regarding `O=C(CCCCCNC1=CC(=O)c2ccccc2C1=O)NCCC[Te]c1ccccc1`, the growth is -27.7% (active). To `O=[N+]([O-])c1c(Br)sc(Br)c1[N+](=O)[O-]` belongs -1.09% (active). Take `O=C1N[C@@H]2[C@@H](O)[C@@H](O)[C@H](O)C[C@H]2c2cc3c(c(O)c21)OCO3`: the growth is -48.3% (active).

In the case of `Cc1ccc(Nc2nc3c(s2)C2=CC[C@@H]4[C@H](CC[C@]5(C)C(=O)CC[C@@H]45)[C@@]2(C)CC3)cc1`, the growth is 68.3% (inactive). The value for `C=COC(=O)CCN1CC1` was 97.9% (inactive); that for `CNC(=O)Oc1ccc(N(C)C)cc1C(C)C` was 102% (inactive).
